# 3CLpro inhibitor = SARS-CoV 3CLpro protease inhibition; P0C6X7; recombinant SARS-CoV 3CLpro, quenched FRET peptide cleavage; inhibition, % at 6 µM; actives 0.14% (n = 290,000); AID 1706; in the data active means inhibition above about 12%
# Sa ugtP lethal = growth inhibition of S. aureus ugtP deletion strain | growth inhibition, % (test concentration not listed) | actives 0.54% (n = 330,000) | S. aureus RN4220 ugtP deletion, OD600 growth, 16 h; in the data active means growth inhibition above about 68%
# BJeLR lethal = kills HRASV12-expressing BJeLR cells; BJeLR (HRASV12) viability, CellTiter-Glo ATP luminescence, 48 h; inhibition, % (concentration not given with the values); actives 0.17% (n = 300,000); in the data active means inhibition above about 50%
# RN4220 kill = kills Staphylococcus aureus RN4220; AID 1259311; actives 0.33% (n = 330,000); S. aureus RN4220 growth, OD600, 16 h; inhibition, % (test concentration not listed); in the data active means inhibition above about 85%
# PfHsp40 yeast = restores yeast growth despite PfHsp40 toxicity | actives 0.68% (n = 340,000) | growth rescue, % at 12.5 µM | S. cerevisiae expressing PfHsp40, growth rescue, ATP luminescence | AID 504582; in the data active means growth rescue above about 28%, passing the limit was not always enough;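 further: yeast W303a lacking pdr1 and pdr3 grown in galactose medium; growth measured after three days at 30 °C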
# A number is an active result; – = inactive; ? = inconclusive; · = no result shown. Shown are actives, neighbours in structure and some others; about 1.3% of the full set was active somewhere.
SMILES,3CLpro inhibitor,Sa ugtP lethal,BJeLR lethal,RN4220 kill,PfHsp40 yeast
O=C(NCc1ccccn1)c1ccc(Cl)c(NC2=NC3CS(=O)(=O)CC3S2)c1 (stereo unspecified),–,–,–,–,–
COc1ccccc1C1CCN(C(=O)c2ccc(Cl)cc2)CC1,–,–,–,–,199
O=c1[nH]c(CN2CCN(S(=O)(=O)/C=C/c3ccccc3)CC2)nc2cc(Cl)ccc12,–,–,–,–,97.3
CCCC(CN1CCCC1CN1C(N)=NCC1Cc1ccccc1)N1CC(Cc2ccccc2)N(CCCC2CCCC2)C1=N (stereo unspecified),·,101,·,101,·
O=C(CSc1nnc(NC2CCCCC2)s1)NCc1ccco1,–,–,–,–,–
CCc1nnc(NC(=O)CSc2nnc(Cc3ccc(OC)cc3)o2)s1,–,–,–,–,–
CC(NC(=O)Nc1ccccc1)C(c1ccccc1)N1CCOCC1 (stereo unspecified),–,–,–,–,–
O=C(/C=C/c1ccc(O)c(O)c1)c1ccccc1O,–,–,–,–,–
COc1ccc2oc(C(=O)OCC(=O)c3ccc4c(c3)OCCO4)c(C)c2c1,–,–,–,–,72
O=C(NN=Cc1cn(-c2ccccc2)nc1-c1cc2ccccc2o1)c1ccncc1,·,–,·,–,·
Cc1ccccc1Oc1ccc(-c2nc(N)nc(N)n2)cc1,–,–,–,–,118.8
O=C(O)c1cccc(NS(=O)(=O)c2ccc3c(c2)C(=O)c2ccccc2C3=O)c1,–,–,–,–,–
COc1ccc(C(=O)NCCS(=O)(=O)NCc2cccs2)cc1,·,–,–,–,–
S=c1[nH]nc(COc2ccccc2)n1N=Cc1ccc(Cl)cc1,·,–,·,–,·
CON(C)S(=O)(=O)c1cccc(C(=O)Nc2cccc(S(=O)(=O)NC3=NCCCCC3)c2)c1,·,–,·,–,–
Cc1ccc(S(=O)(=O)N2CCOCC2)cc1C(=O)Nc1cc(S(=O)(=O)N2CCCCC2)ccc1O,·,–,·,–,–
O=C1c2ccccc2C(=O)N1N=Cc1ccc(O)c(O)c1O,·,–,·,–,·
COc1ccc(-c2ccc(C#N)c(SCC(=O)Nc3sc4c(c3C#N)CCC4)n2)cc1OC,–,–,–,–,–
Cc1[nH]n(-c2ccc(Br)cc2)c(=O)c1C=NNC(=O)c1ccccc1,·,96.6,·,94.0,·
O=C(O)COc1ccc(/C=C/C(=O)c2ccc3ccccc3c2)cc1,–,–,–,–,–
Cc1ccnc(SCc2cc(=O)c(OC(=O)c3ccc(S(=O)(=O)N(C)C)cc3)co2)n1,–,–,–,–,88
O=[N+]([O-])c1ccc(-c2csc(NN=Cc3cccnc3)n2)cc1,·,–,·,–,·
CC(=O)OCC1=C(C(=O)O)N2C(=O)C(NC(=O)CCn3nc(C)c(Cl)c3C)C2SC1 (stereo unspecified),–,99,–,99,–
CSc1nc2ccc(Cl)cc2[nH]1,–,–,–,–,–
COc1cc(C(=O)Nc2ccc(Br)cc2C(=O)c2ccccc2)cc(OC)c1OC,–,–,–,–,81
SMILES,3CLpro inhibitor,Sa ugtP lethal,BJeLR lethal,RN4220 kill,PfHsp40 yeast
O=C(NN=Cc1cc([N+](=O)[O-])ccc1O)c1ccncc1,·,–,·,86,·
C#CC[N+](C)(C)CCCCCCCC,–,–,–,–,–
COc1ccc(C(=O)N2CCOC2CNC(=O)C(=O)NCCc2ccccc2OC)cc1 (stereo unspecified),–,–,–,–,–
COc1cccc2sc(Nc3nc(-c4ccccn4)cs3)nc12,–,99,–,99,?
CCCN1CCC(=O)N([C@H](CSc2ccc(C)cc2)CC(C)C)CC1,·,·,–,·,–
Cc1nnc(SCC(=O)NC(=O)NC(C)(C)C)n1N,–,–,–,–,52.0
O=C(NNC1=C(C(=O)C(F)(F)F)CCC1)c1ccccc1O,–,101,–,100,?
O=[N+]([O-])c1ccc(O)c(C=NNc2nn[nH]n2)c1,·,87,·,95,·
C#CC[N+](C)(C)CCCCCCCCCC,–,93,–,–,–
CC(=NO)C1CCC2C3CCC4CC(=NO)CCC4(C)C3C(C)(O)CC12C (stereo unspecified),·,–,·,–,–
COc1ccc(CC(=O)Nc2ccc(OC)nc2)cc1,–,–,–,–,–
N=C(N)c1ccc(N)cc1,·,–,·,–,67.3
CN1CCN(c2ccc(C(CC(N)=O)NC(=O)c3ccccc3)cc2[N+](=O)[O-])CC1 (stereo unspecified),–,–,–,–,37
S=C(NCCCn1ccnc1)Nc1cccc(Cl)c1,–,–,–,–,35.0
CC12CN3CC(C)(CN(C1)C3c1ccccc1F)C2 (stereo unspecified),–,–,–,–,61
CC(C)COc1ccc(Cc2cnc(N)nc2N)cc1,–,96.9,–,–,–
COc1ccc(C)cc1NC(=O)CSc1ccc(-c2ccccn2)nn1,–,–,–,–,–
N#CC(C#N)=Cc1ccc(O)c(O)c1,·,–,·,–,–
O=C(CN1CCN(c2ccccn2)CC1)Nc1ccccc1,–,–,–,–,26
COc1ccccc1/C=N/NC(=O)c1ccc(N(C)S(=O)(=O)c2ccccc2)cc1,–,·,–,·,–
COc1ccc(-n2c(SCc3ccc([N+](=O)[O-])cc3)nnc2-c2ccccc2)cc1,–,–,–,–,–
O=c1c2ccccc2nc(/C=C/c2ccc(O)cc2)n1-c1ccccc1O,–,90.8,–,95.3,–
Cc1ccc(S(=O)(=O)Nc2ccc3c(c2)C(=O)N([C@H](C)CO)C[C@H](C)[C@@H](CN(C)C(=O)Nc2ccc(C(F)(F)F)cc2)O3)cc1,·,–,·,–,–
Cc1ccc(NS(=O)(=O)c2ccc3c(c2)NC(=O)CCS3)c(Br)c1,–,96,–,98,–
CCCOc1ccc(CCCN=C(N)N)cc1Cl,–,101,–,–,·
SMILES,3CLpro inhibitor,Sa ugtP lethal,BJeLR lethal,RN4220 kill,PfHsp40 yeast
COc1cccc(CNC(=O)N2CCN(c3ccccc3Cl)CC2)c1,–,–,–,–,–
CCCCN(C(=O)c1cccc(S(=O)(=O)N2CC(C)OC(C)C2)c1)c1c(N)n(CCCC)c(=O)[nH]c1=O (stereo unspecified),–,–,–,–,–
CN(C)CCN=Cc1c(O)n(Cc2ccc3c(c2)OCO3)c(=S)[nH]c1=O,–,–,–,–,82
CCC(=O)NC(c1ccco1)c1cc(Cl)c2cccnc2c1O (stereo unspecified),–,–,–,–,277.5
O=C(CCc1ccccc1)NNC(=S)NCCc1ccccc1,–,–,–,–,–
Cc1ccc(S(=O)(=O)Nc2ccccc2C(N)=O)cc1,–,–,–,–,–
O=C(NN=Cc1cccs1)c1ccc(NC(=O)c2ccccc2Cl)cc1,·,–,·,–,·
CCN(CC)CC1CN(N=Cc2ccc([N+](=O)[O-])o2)C(=O)O1 (stereo unspecified),·,–,·,–,–
Cc1ccc(Cc2cnc(N3C(=N)SC(C)C3=O)s2)cc1 (stereo unspecified),–,–,–,–,–
COc1ccc2oc(C(=O)N(C)Cc3ccc4c(c3)OCCO4)c(C)c2c1,·,–,–,–,–
CCCCN(CCCC)S(=O)(=O)c1ccc(C(=O)Nc2nnc(CSC)o2)cc1,–,99.0,–,111.9,–
O=C(NN=Cc1cc(=O)[nH]c(=O)[nH]1)c1ccncc1,·,·,·,·,30
CCNc1ccc(C(=O)OCC)cc1NC(=O)c1cc(S(=O)(=O)N2CCOCC2)ccc1C,–,–,–,–,113
